Reference: ChEMBL document CHEMBL1857833, “Screening and optimization of specific chemical series against human African Trypanosomiasis (HAT)”
Out of some 4,400 compounds screened, about 390 (8.9%) showed an effect of 50% or more. Many of the other results were omitted from the sample, so strong results are more common in it than they were.

System: Trypanosoma brucei
Assay: DNDI: Inhibition of Human African Trypanosomiasis, SBRI 427, in vitro at 2 ug.mL-1
Type: functional

Question: For CCOc1ccc(Oc2cc(/C(=N/O)N3Cc4ccccc4C3)ccn2)cc1, which “% inhibition” value is on record?
Answer: 3%

Question: With Cc1ccc(Oc2nc(C)ccc2/C(=N/O)NC2CC2)cc1 as the compound, how does the “% inhibition” value read?
Answer: 30%

Question: c1ccc(CN2CCC(NCc3coc(-c4cccc5ccccc45)n3)C2)cc1 (stereo not drawn) was tested. Which “% inhibition” value did it give?
Answer: 14%

Question: For CCCCC(CC)CNCc1coc(-c2ccc(Br)cc2)n1 (stereo not drawn), which “% inhibition” value is on record?
Answer: -12%

Question: Which “% inhibition” value does the source give for Cc1ccc(/C(=N/O)N(C)Cc2ccco2)c(Oc2cc(Cl)ccc2Cl)n1 here?
Answer: 13%

Question: COc1cccc(N2CCN(Cc3coc(-c4ccc(F)cc4)n3)CC2)c1 was tested. Which “% inhibition” value did it give?
Answer: -1%

Question: How did the “% inhibition” value turn out when CC(C)(C)COc1ncccc1/C(=N/O)NCC1CCCO1 (stereo not drawn) was run?
Answer: 4%

Question: O/N=C(\NCc1c(F)cccc1F)c1cccnc1Oc1ccc(F)cc1 was tested. Which “% inhibition” value did it give?
Answer: 94%

Question: With CN(CC#N)Cc1coc(-c2cccs2)n1 as the compound, how does the “% inhibition” value read?
Answer: -11%

Question: With Cc1ccc(-c2nc(CNCc3ccc(C)o3)co2)cc1 as the compound, how does the “% inhibition” value read?
Answer: -7%

Question: Which “% inhibition” value does the source give for CCc1ccc(Oc2ccc(/C(=N/O)N3CCCCC3)cn2)cc1 here?
Answer: 68%

Question: How did the “% inhibition” value turn out when COc1ccc(CN/C(=N\O)c2ccc(C)nc2OCc2ccccc2F)cc1 was run?
Answer: -1%

Question: O/N=C(/c1ccc(Oc2cccc3c2CCCC3)nc1)N1CCSCC1 was tested. Which “% inhibition” value did it give?
Answer: 21%

Question: How did the “% inhibition” value turn out when O/N=C(\NCc1cccnc1)c1cccnc1Oc1ccccc1 was run?
Answer: 8%

Question: For c1ccc2c(-c3nc(CNCCCN4CCCC4)co3)cccc2c1, which “% inhibition” value is on record?
Answer: 93%

Question: With COc1cc(C)ccc1Oc1nc(C)ccc1/C(=N/O)NCc1cc(C)cc(C)c1 as the compound, how does the “% inhibition” value read?
Answer: 98%

Question: Which “% inhibition” value does the source give for COc1ccc(-c2nc(CNCCc3ccccc3OC)co2)cc1 here?
Answer: -4%

Question: How did the “% inhibition” value turn out when CCOC(=O)C1CCCN(Cc2coc(-c3ccc(Br)cc3)n2)C1 (stereo not drawn) was run?
Answer: 0%

Question: With CSc1ccc(Oc2nc(C)ccc2/C(=N/O)NC2CCCC2)cc1C as the compound, how does the “% inhibition” value read?
Answer: 88%

Question: With c1coc(-c2nc(CNC3CCCCC3)co2)c1 as the compound, how does the “% inhibition” value read?
Answer: 6%

Question: How did the “% inhibition” value turn out when Cc1ccc(CCNCc2coc(-c3ccc(Cl)cc3Cl)n2)cc1 was run?
Answer: -7%

Question: How did the “% inhibition” value turn out when COc1ccc(CN/C(=N\O)c2cccnc2OCc2ccccc2)cc1 was run?
Answer: 10%

Question: With FC(F)(F)c1ccc(-c2nc(CN3CCN(C(c4ccccc4)c4ccccc4)CC3)co2)cc1 as the compound, how does the “% inhibition” value read?
Answer: -3%

Question: Which “% inhibition” value does the source give for Cc1ccc(/C(=N/O)NC2CC(C)CC(C)(C)C2)c(Oc2ccc(Cl)cc2-c2ccno2)n1 (stereo not drawn) here?
Answer: 16%

Question: For Cc1ccc(Oc2cc(/C(=N/O)NCC3CC3)ccn2)c2c1CCC2, which “% inhibition” value is on record?
Answer: 40%

Question: With Cc1ccc(/C(=N/O)N(C)c2ccccc2)c(Oc2ccc(Cl)cc2)n1 as the compound, how does the “% inhibition” value read?
Answer: 22%

Question: Which “% inhibition” value does the source give for CCCCN(CCCC)CCCNCc1coc(-c2ccc(C)cc2)n1 here?
Answer: 53%

Question: For CCC(CC)N/C(=N\O)c1cccnc1Oc1ccc(C)c2c1CCC2, which “% inhibition” value is on record?
Answer: 99%

Question: Which “% inhibition” value does the source give for CCCCN(CCC#N)Cc1coc(-c2ccccc2C)n1 here?
Answer: -4%

Question: How did the “% inhibition” value turn out when C#CCN(C)Cc1coc(-c2ccc(Br)cc2)n1 was run?
Answer: 4%

Question: Cc1ccc(-c2nc(CN3CCN(c4cc(C)nc5ccccc45)CC3)co2)cc1 was tested. Which “% inhibition” value did it give?
Answer: 12%

Question: With CCOc1ccccc1Oc1ncccc1/C(=N/O)n1cnc(C)c1 as the compound, how does the “% inhibition” value read?
Answer: 16%

Question: With Fc1cccc(-c2nc(CNCc3ccc(OC(F)(F)F)cc3)co2)c1 as the compound, how does the “% inhibition” value read?
Answer: 7%

Question: With O/N=C(\NCc1ccncc1)c1cccnc1Oc1ccc(F)cc1 as the compound, how does the “% inhibition” value read?
Answer: 2%

Question: How did the “% inhibition” value turn out when COc1ccc(Oc2cc(/C(=N/O)NC3CCC3)ccn2)cc1 was run?
Answer: 100%

Question: With CCCN(Cc1coc(-c2cccs2)n1)CC1CC1 as the compound, how does the “% inhibition” value read?
Answer: 0%

Question: For O/N=C(\NCC1CCCCC1)c1cccnc1Oc1ccc(-n2cncn2)cc1, which “% inhibition” value is on record?
Answer: 90%

Question: How did the “% inhibition” value turn out when C=CCc1ccc(Oc2ccc(/C(=N/O)NCc3ccc(OC)cc3)cn2)c(OC)c1 was run?
Answer: 10%

Question: Which “% inhibition” value does the source give for c1ccc(-c2nc(CN3CCN(C4CCCCC4)CC3)co2)cc1 here?
Answer: -4%

Question: With CC(C)COc1ncccc1/C(=N/O)NCC1CCCO1 (stereo not drawn) as the compound, how does the “% inhibition” value read?
Answer: 6%

Question: How did the “% inhibition” value turn out when O/N=C(/c1cccnc1OC1CCC1)N1CCN(c2ccc(F)cc2)CC1 was run?
Answer: 7%

Question: Which “% inhibition” value does the source give for Fc1ccc(N2CCN(Cc3coc(-c4ccco4)n3)CC2)cc1 here?
Answer: 13%

Question: Which “% inhibition” value does the source give for CCOc1ccccc1-c1nc(CN(C)C2CCCCC2)co1 here?
Answer: 13%

Question: Which “% inhibition” value does the source give for Fc1ccc(-c2nc(CNC34C[C@H]5C[C@@H](C3)C[C@@H](C4)C5)co2)cc1 here?
Answer: 58%

Question: How did the “% inhibition” value turn out when Clc1ccc(-c2nc(CNC3CCc4ccccc43)co2)c(Cl)c1 (stereo not drawn) was run?
Answer: -4%

Question: c1coc(-c2nc(CN3CCCCCC3)co2)c1 was tested. Which “% inhibition” value did it give?
Answer: 16%

Question: How did the “% inhibition” value turn out when CCC(CC)N/C(=N\O)c1cccnc1Oc1ccccc1OC was run?
Answer: 76%

Question: Cc1ccc(/C(=N/O)NCCN2CCCC2)c(Oc2ccc(F)cc2)n1 was tested. Which “% inhibition” value did it give?
Answer: 91%

Question: Which “% inhibition” value does the source give for CSc1ccc(Oc2nc(C)ccc2/C(=N/O)N2C(C)CCC2C)cc1C (stereo not drawn) here?
Answer: 23%

Question: How did the “% inhibition” value turn out when CSc1ccccc1Oc1ncccc1/C(=N/O)NCCN1CCCC1 was run?
Answer: 22%

Question: Cc1ccc(/C(=N/O)NC2CC(C)CC(C)(C)C2)c(Oc2ccc(F)c(F)c2)n1 (stereo not drawn) was tested. Which “% inhibition” value did it give?
Answer: 11%

Question: Which “% inhibition” value does the source give for CC(C)(C)CN/C(=N\O)c1ccc(Oc2cc(Cl)ccc2Cl)nc1 here?
Answer: 99%

Question: For Fc1ccc(-c2nc(CNC3CCN(Cc4ccccc4)CC3)co2)cc1, which “% inhibition” value is on record?
Answer: -17%

Question: For COc1ccccc1Oc1ncccc1/C(=N/O)N1CCOCC1, which “% inhibition” value is on record?
Answer: 16%

Question: With COc1ccc(Oc2nc(C)ccc2/C(=N/O)N2CCCCC2)cc1 as the compound, how does the “% inhibition” value read?
Answer: 28%

Question: How did the “% inhibition” value turn out when Brc1ccc(-c2nc(CNC3CCN(Cc4ccccc4)CC3)co2)cc1 was run?
Answer: 58%

Question: For Cc1ccc(/C(N)=N/O)c(Oc2cccc(C(C)C)c2)n1, which “% inhibition” value is on record?
Answer: 57%

Question: Which “% inhibition” value does the source give for Cc1ccc(Oc2nc(C)ccc2/C(=N/O)N(C)c2ccccc2)c(C)c1 here?
Answer: 41%

Question: Cc1ccccc1NCc1coc(-c2ccccc2F)n1 was tested. Which “% inhibition” value did it give?
Answer: -5%

Question: For COc1ccc(CN/C(=N\O)c2ccc(C)nc2Oc2cc(Cl)ccc2Cl)cc1, which “% inhibition” value is on record?
Answer: 14%

Question: Which “% inhibition” value does the source give for Cc1ccc(/C(=N/O)N2CC=CC2)c(Oc2cccc3ccc(C)nc23)n1 here?
Answer: 28%

Question: Which “% inhibition” value does the source give for Cc1cccc(N2CCN(Cc3coc(-c4ccccc4F)n3)CC2)c1C here?
Answer: -33%

Question: Which “% inhibition” value does the source give for COc1ccccc1CN/C(=N\O)c1cccnc1Oc1ccc(C(C)C)cc1 here?
Answer: -4%

Question: Which “% inhibition” value does the source give for Cc1ccc(Oc2ccc(/C(=N/O)Nc3ccccc3)cn2)c(C)c1 here?
Answer: 22%

Question: How did the “% inhibition” value turn out when COC(=O)C1CCN(/C(=N\O)c2cccnc2OCC2CCCCC2)CC1 was run?
Answer: 6%

Question: With Clc1ccccc1-c1nc(CN2CCCc3ccccc32)co1 as the compound, how does the “% inhibition” value read?
Answer: 1%

Question: O=C(c1ccco1)N1CCN(Cc2coc(-c3ccccc3F)n2)CC1 was tested. Which “% inhibition” value did it give?
Answer: 4%

Question: COCC(C)N/C(=N\O)c1ccc(Oc2cc(C)cc(C(C)C)c2)nc1 (stereo not drawn) was tested. Which “% inhibition” value did it give?
Answer: 18%
